Data on 19 compounds can be found in PubChem BioAssay (NCATS).

Records with an inconclusive call do not appear. Activity calls are given as the source filed them. Calls come from the whole dose curve; as a rule, active = well fitted inhibition curve with a large enough effect; inconclusive = small, poorly fitted or top-dose-only effect; inactive = flat fitted curve, though single readings scatter.
Potency is the fitted concentration of half-maximal effect.

For one assay, the system named is MKL-1. The assay is described as follows: qHTS assay to identify novel small-molecules to repurpose for Merkel cell carcinoma treatment (AID 1296009). Note: nearly all actives have a fitted effect of over 60% in size. The note with it: MCC and control cell lines, CellTiter-Glo viability, 72 h; series mostly up to 46 µM. The essentials: (§1)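 72 hr, 37 degree celsius; NPC 8-pt / MIPE 11-pt dose response; compound pinned in DMSO; CellTiter-Glo, 10 min RT, luminescence; normalized to no-cell and DMSO controls.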
A general note: In qHTS, concentration-response curves come from the screen itself.
With `S=C(SSC(=S)N1CCCCC1)N1CCCCC1`, the Potency was 0.133 µM (active).

On to `CC(C)Oc1cccc(NC(=O)c2ccccc2C(F)(F)F)c1`, for which the Potency entry is “inactive”.

Regarding `CC=C(C)C(=O)N[C@@H](c1ccccc1)[C@@H](O)C(=O)O[C@H]1C[C@@]2(O)[C@@H](OC(=O)c3ccccc3)[C@@H]3[C@]4(OC(C)=O)CO[C@@H]4C[C@H](O)[C@@]3(C)C(=O)[C@H](OC(C)=O)C(=C1C)C2(C)C`, the Potency result is “inactive”.

As for `C[C@](O)(COc1ccc(C#N)cc1)C(=O)Nc1ccc(C#N)c(C(F)(F)F)c1`, the Potency result is “inactive”.

Take `CCCN1CCO[C@@H]2c3cc(O)ccc3OC[C@@H]21`: the Potency entry is “inactive”.

In the case of `CC1(N2CCC(n3c([C@@H]4CCCNC4)nc4ccccc43)CC2)CCCCCCC1`, the Potency is 23.5 µM (active).

As to `O=C(O)c1cc(Oc2ccc(C(F)(F)F)cc2Cl)ccc1[N+](=O)[O-]`, the Potency result is “inactive”.

Regarding `C[C@@]12OC(=O)[C@]1([C@@H](O)[C@@H]1C=CCCC1)NC(=O)[C@H]2CCCl`, the Potency was 1.18 µM (active).

For the compound `Cc1c(C(=O)c2cccc3ccccc23)c2cccc3c2n1[C@H](CN1CCOCC1)CO3`, the Potency was 23.5 µM (active).

For the compound `CO[C@H]1CCC(O[C@H]2C[C@H]([C@]3(C)CC[C@]4(C[C@H](O)[C@@H](C)[C@@H]([C@@H](C)C=C(C)C(=O)[C@H](C)C[C@H](C)C(=O)O)O4)O3)O[C@]3(O[C@@H]([C@H]4O[C@@](O)(CO)[C@H](C)C[C@H]4C)C[C@H]3C)[C@H]2C)O[C@H]1C` (stereo partly drawn), the Potency is 0.935 µM (active).

With `ClC1=C(Cl)[C@]2(Cl)[C@@H]3[C@@H]4C[C@@H]([C@H]5O[C@@H]45)[C@@H]3[C@@]1(Cl)C2(Cl)Cl`, the Potency entry is “inactive”.

Turning to `CCCN(CCC)c1c([N+](=O)[O-])cc(S(N)(=O)=O)cc1[N+](=O)[O-]`, the Potency is 24.3 µM (active).

Turning to `C=CCON=C(C[C@H]1O[C@@H]2O[C@]3(C)CC[C@@H]4[C@H](C)CC[C@@H]([C@H]1C)[C@@]24OO3)[C@H]1O[C@@H]2O[C@]3(C)CC[C@H]4[C@H](C)CC[C@@H]([C@@H]1C)[C@@]24OO3`, the Potency is 1.18 µM (active).

Turning to `COCC1(CO)C(=O)C2CCN1CC2` (stereo not drawn), the Potency is 2.09 µM (active).

Regarding `COc1ccc2c(c[n+](C)c3c4cc5c(cc4ccc23)OCO5)c1OC`, the Potency was 2.35 µM (active).

As for `CN1[C@H]2CC(O)C[C@H]1[C@H]1O[C@H]12` (stereo partly drawn), the Potency entry was “inactive”.

Another assay deals with MKL-2. The assay is described as above. The following applies: MCC and control cell lines, CellTiter-Glo viability, 72 h; series mostly up to 46 µM. The essentials: as §1
Consider `S=C(SSC(=S)N1CCCCC1)N1CCCCC1`, for which the Potency is 0.0944 µM (active).

`CC=C(C)C(=O)N[C@@H](c1ccccc1)[C@@H](O)C(=O)O[C@H]1C[C@@]2(O)[C@@H](OC(=O)c3ccccc3)[C@@H]3[C@]4(OC(C)=O)CO[C@@H]4C[C@H](O)[C@@]3(C)C(=O)[C@H](OC(C)=O)C(=C1C)C2(C)C`: the Potency entry was “inactive”.

Take `CCCCCC[C@H]1C(=O)O[C@H](C)[C@H](NC(=O)c2cccc(NC=O)c2O)C(=O)O[C@@H](C)[C@@H]1OC(=O)CC(C)C`: the Potency is 4.69 µM (active).

Regarding `C[C@](O)(COc1ccc(C#N)cc1)C(=O)Nc1ccc(C#N)c(C(F)(F)F)c1`, the Potency entry is “inactive”.

`CC1(N2CCC(n3c([C@@H]4CCCNC4)nc4ccccc43)CC2)CCCCCCC1`: the Potency was 13.2 µM (active).

As to `CC(=O)[O][Hg][c]1ccccc1`, the Potency was 0.106 µM (active).

Take `O=C(O)c1cc(Oc2ccc(C(F)(F)F)cc2Cl)ccc1[N+](=O)[O-]`: the Potency entry was “inactive”.

As for `C[C@@]12OC(=O)[C@]1([C@@H](O)[C@@H]1C=CCCC1)NC(=O)[C@H]2CCCl`, the Potency was 0.526 µM (active).

For `Cc1c(C(=O)c2cccc3ccccc23)c2cccc3c2n1[C@H](CN1CCOCC1)CO3`, the Potency is 23.5 µM (active).

`CO[C@H]1CCC(O[C@H]2C[C@H]([C@]3(C)CC[C@]4(C[C@H](O)[C@@H](C)[C@@H]([C@@H](C)C=C(C)C(=O)[C@H](C)C[C@H](C)C(=O)O)O4)O3)O[C@]3(O[C@@H]([C@H]4O[C@@](O)(CO)[C@H](C)C[C@H]4C)C[C@H]3C)[C@H]2C)O[C@H]1C` (stereo partly drawn): the Potency was 0.662 µM (active).

On to `ClC1=C(Cl)[C@]2(Cl)[C@@H]3[C@@H]4C[C@@H]([C@H]5O[C@@H]45)[C@@H]3[C@@]1(Cl)C2(Cl)Cl`, for which the Potency result was “inactive”.

With `CCCN(CCC)c1c([N+](=O)[O-])cc(S(N)(=O)=O)cc1[N+](=O)[O-]`, the Potency is 21.7 µM (active).

With `COc1ccc2c(c[n+](C)c3c4cc5c(cc4ccc23)OCO5)c1OC`, the Potency was 0.743 µM (active).

On to `CN1[C@H]2CC(O)C[C@H]1[C@H]1O[C@H]12` (stereo partly drawn), for which the Potency result is “inactive”.

The subject of the next assay is UISO. The description is as above. The following applies: MCC and control cell lines, CellTiter-Glo viability, 72 h; series mostly up to 46 µM. A digest of the protocol: as §1
Turning to `S=C(SSC(=S)N1CCCCC1)N1CCCCC1`, the Potency is 0.0944 µM (active).

With `C[C@](O)(COc1ccc(C#N)cc1)C(=O)Nc1ccc(C#N)c(C(F)(F)F)c1`, the Potency result was “inactive”.

For `CCCN1CCO[C@@H]2c3cc(O)ccc3OC[C@@H]21`, the Potency result is “inactive”.

Consider `CC(=O)[O][Hg][c]1ccccc1`, for which the Potency is 0.841 µM (active).

For the compound `O=C(O)c1cc(Oc2ccc(C(F)(F)F)cc2Cl)ccc1[N+](=O)[O-]`, the Potency result is “inactive”.

In the case of `C[C@@]12OC(=O)[C@]1([C@@H](O)[C@@H]1C=CCCC1)NC(=O)[C@H]2CCCl`, the Potency is 1.48 µM (active).

With `CCCN(CCC)c1c([N+](=O)[O-])cc(S(N)(=O)=O)cc1[N+](=O)[O-]`, the Potency was 21.7 µM (active).

For the compound `Nc1ccc(Cl)cc1N`, the Potency entry was “inactive”.
